TWEAK-Fn14 inh: blocks TWEAK-Fn14 interaction in a reporter cell assay; 2% of 360,000 active; TWEAK-stimulated Fn14 reporter cells, luciferase luminescence, 8 h; inhibition, % at 10 µM; in the data active = inhibition above about 50%
TROY NFkB inh: TROY signaling inhibition; inhibition, % at 10 µM; 0.98% of 360,000 active; Q293 LMP1-TROYcd NF-kB luciferase reporter, 4 h;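 active = compounds whose plate-normalised and pattern-corrected inhibition of the luciferase reporter signal at the single screening dose is 50% or more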
MITF TRPM1 HTS: increases MITF-driven TRPM1 promoter luciferase signal | SK-MEL-5 TRPM1-promoter luciferase, 24 h; % of positive control, neutral wells = 0 | activation, % at 12.5 µM | 0.75% of 300,000 active;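 active = mean activation of at least 80% with every replicate also reaching 80%; inconclusive = mean reaches 80% but some replicate falls short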
LGR2 antag: Drosophila LGR2 receptor signaling inhibition | HEK293 LGR2, CRE-luciferase, bursicon-stimulated, 4 h | 0.35% of 380,000 active | AID 720647 | inhibition, % at 9.99 µM;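 active = drop in luminescence signal, shown as inhibition above about 50% in the replicate tests, limit read from the data, passing the limit was not always enough; inconclusive = probably only some replicates passing the limit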;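 note: agonist challenge used bursicon conditioned medium at about half maximal strength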
LMP1 NFkB inh: inhibitors of Epstein-Barr LMP1-induced NF-kappaB reporter; LMP1-induced NF-kappaB luciferase reporter cells, luminescence; 0.69% of 350,000 active; inhibition, % at 12.5 µM; in the data active = inhibition above about 41%; inconclusive = no clear call, values can overlap the other calls
TRPM1 prom inh: reduces MITF-dependent TRPM1 promoter luciferase signal; SK-MEL-5 TRPM1 promoter luciferase, 24 h; inhibition, % at 12.5 µM; 0.83% of 330,000 active;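 active = mean inhibition across replicates of 60% or more, whatever share of single replicates reaches that level; inconclusive = some that reach 60%, reason not given; inactive = mean inhibition across replicates below 60%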
A number is an active result. Most compounds without a hit are left out; they make up all but 3% or so of the library.

CC(=O)c1c(C)[nH]c(C(=O)Nc2nc(-c3ccccc3)c(C)s2)c1C was read as TWEAK-Fn14 inh inactive, TROY NFkB inh inactive, MITF TRPM1 HTS 111.0, LGR2 antag inactive, LMP1 NFkB inh inactive and TRPM1 prom inh inactive.
For Cc1ccc(NC(=O)CC(=O)c2ccccc2)cc1C the results were TWEAK-Fn14 inh inactive, TROY NFkB inh inactive, MITF TRPM1 HTS 144, LGR2 antag inactive, LMP1 NFkB inh inactive and TRPM1 prom inh inactive.
`CCOC(=O)/C(=C\c1ccc(OC(F)F)cc1)C1=Nn2c(nnc2-c2ccc(Cl)cc2)SC1` gave TWEAK-Fn14 inh 105, TROY NFkB inh 90, MITF TRPM1 HTS inactive, LMP1 NFkB inh inactive and TRPM1 prom inh 99.
`C[C@H]1CN([C@@H](C)CO)C(=O)c2cccc(N(C)C)c2O[C@@H]1CN(C)Cc1ccc(C(=O)O)cc1` gave LGR2 antag inactive.
`CCCN1[C@@H]2c3ccc(C4=CCCC4)c(=O)n3C[C@@H]2[C@@H](CO)[C@@H]1C(=O)NC1Cc2ccccc2C1` gave LGR2 antag inactive.
`CCS(=O)(=O)NCC[C@H]1CC[C@H](NC(=O)C2CC2)[C@@H](CO)O1` gave LGR2 antag inactive.
Screening Cc1nc(N2CCOCC2)nc(N2CCCCC2C)c1[N+](=O)[O-] (stereo unspecified) returned TWEAK-Fn14 inh inactive, TROY NFkB inh inactive, LGR2 antag inactive, LMP1 NFkB inh inactive and TRPM1 prom inh inactive.
`COc1ccc(Nc2nc(-c3cccc([N+](=O)[O-])c3)nc3ccccc23)cc1` gave TWEAK-Fn14 inh 80, TROY NFkB inh inactive, MITF TRPM1 HTS inactive, LGR2 antag inactive, LMP1 NFkB inh inactive and TRPM1 prom inh inactive.
O=C(c1cc(-c2ccc(Cl)cc2Cl)on1)N1CCCCCC1 was read as TWEAK-Fn14 inh inactive, TROY NFkB inh inactive, MITF TRPM1 HTS inactive, LGR2 antag inactive, LMP1 NFkB inh inactive and TRPM1 prom inh inactive.
For CCOC(=O)c1c(NC(=O)C(NCCN(C)C)c2ccccc2)sc2c1CCCC2 (stereo unspecified) the results were TWEAK-Fn14 inh inactive, TROY NFkB inh inactive, MITF TRPM1 HTS inactive, LGR2 antag inactive, LMP1 NFkB inh inactive and TRPM1 prom inh 76.
For CCCc1nc2ccccc2c(C(=O)OCC(=O)NC2CC2)c1CC the results were TWEAK-Fn14 inh inactive, TROY NFkB inh inactive, MITF TRPM1 HTS inactive, LGR2 antag inactive, LMP1 NFkB inh inactive and TRPM1 prom inh inactive.
COc1cc(-c2nc(-c3ccccn3)no2)cc(OC)c1OC was read as TWEAK-Fn14 inh inactive, TROY NFkB inh inactive, MITF TRPM1 HTS inactive, LMP1 NFkB inh inactive and TRPM1 prom inh inactive.
`CC1CCCCC1NC(=O)/C(C#N)=C/c1ccccc1F` (stereo unspecified) gave TWEAK-Fn14 inh 70, TROY NFkB inh inactive, MITF TRPM1 HTS inactive, LGR2 antag inactive, LMP1 NFkB inh inactive and TRPM1 prom inh inconclusive.
For CCNC(=O)C[C@@H]1CC[C@@H]2[C@H](COc3ccc(NC(=O)c4ccc(C(F)(F)F)cc4)cc3C(=O)N2C)O1 the results were LGR2 antag inactive.
Screening O=C(C[C@@H]1CC[C@H]2[C@@H](COC[C@H](O)CN2C(=O)Nc2ccc(Cl)cc2)O1)NCCc1ccncc1 returned LGR2 antag inactive.
`O=S(=O)(Nc1ccc(F)cc1Cl)c1ccc(-c2cnc(C3CC3)o2)cc1` gave TWEAK-Fn14 inh inactive, TROY NFkB inh 52, MITF TRPM1 HTS inactive, LGR2 antag inactive, LMP1 NFkB inh inactive and TRPM1 prom inh inactive.
Cc1nnc(NC(=O)c2ccc(N3CCCC3=O)cc2)s1 was read as TWEAK-Fn14 inh inactive, TROY NFkB inh inactive, MITF TRPM1 HTS 85.3, LGR2 antag inactive, LMP1 NFkB inh inactive and TRPM1 prom inh inactive.
COc1ccc(Nc2ncnc3ccccc23)cc1 was read as TWEAK-Fn14 inh inactive, MITF TRPM1 HTS 97, LMP1 NFkB inh inactive and TRPM1 prom inh inactive.
CS(=O)(=O)c1nc(-c2ccccc2)cc(C(F)(F)F)n1 was read as TWEAK-Fn14 inh inactive, TROY NFkB inh 52.7, MITF TRPM1 HTS inactive, LMP1 NFkB inh inactive and TRPM1 prom inh 94.6.
For CCSc1nc(N2CCCCC2)c2c(c1C#N)CCCC2 the results were TWEAK-Fn14 inh 94, MITF TRPM1 HTS inactive, LMP1 NFkB inh inactive and TRPM1 prom inh inactive.
Screening CN(CC(=O)NCC1CCCO1)S(=O)(=O)c1ccc(Br)cc1 (stereo unspecified) returned TWEAK-Fn14 inh inactive, TROY NFkB inh inactive, MITF TRPM1 HTS inactive, LGR2 antag inactive, LMP1 NFkB inh inactive and TRPM1 prom inh inactive.
For COc1ccc(C2=NN(c3ccccc3)C(c3ccc(OC)c(OC)c3)C2)cc1 (stereo unspecified) the results were TWEAK-Fn14 inh inactive, TROY NFkB inh inactive, MITF TRPM1 HTS 84, LGR2 antag inactive, LMP1 NFkB inh inactive and TRPM1 prom inh inactive.
Screening CCOC(=O)N1CCN(S(=O)(=O)c2ccc(C(=O)NNc3nc4c(C)cc(C)cc4s3)cc2)CC1 returned TWEAK-Fn14 inh inactive and TROY NFkB inh inactive.
Screening COc1ccc(NC(=O)CSc2nc3nc(-c4cccs4)cc(C(F)(F)F)c3c(=O)[nH]2)c(OC)c1 returned TWEAK-Fn14 inh inactive, TROY NFkB inh inactive, MITF TRPM1 HTS inactive, LGR2 antag inactive, LMP1 NFkB inh inactive and TRPM1 prom inh inactive.
O=C(Nc1ccsc1C(=O)O)c1cccc(Oc2ccccc2)c1 was read as TWEAK-Fn14 inh 53, TROY NFkB inh 53, MITF TRPM1 HTS inactive, LGR2 antag inactive, LMP1 NFkB inh inactive and TRPM1 prom inh inactive.
Screening COc1ccc2c(=O)c(-c3nc(C)cs3)coc2c1 returned TWEAK-Fn14 inh 79, TROY NFkB inh inactive, MITF TRPM1 HTS inactive, LMP1 NFkB inh inactive and TRPM1 prom inh inactive.
CC(C#Cc1ccc2c(c1)COc1c3ccccc3nn1-2)OC(C)(C)C (stereo unspecified) was read as TWEAK-Fn14 inh inactive, TROY NFkB inh inactive, MITF TRPM1 HTS 95, LGR2 antag inactive, LMP1 NFkB inh inactive and TRPM1 prom inh inactive.
`CCC(=O)N1[C@H](CO)[C@@H](c2ccc(C3=CCCC3)cc2)[C@H]1CNC(=O)CN(C)C` gave LGR2 antag inactive.
`c1ccc(-c2csc3ncnc(NCc4ccccn4)c23)cc1` gave TWEAK-Fn14 inh 65, TROY NFkB inh inactive, LMP1 NFkB inh inactive and TRPM1 prom inh inactive.
`O=C(c1cc(-c2ccc(Cl)cc2)on1)N1CCCCCC1` gave TWEAK-Fn14 inh inactive, TROY NFkB inh inactive, MITF TRPM1 HTS inactive, LGR2 antag inactive, LMP1 NFkB inh inactive and TRPM1 prom inh inactive.
Screening O=C(COc1ccc(Br)cc1Cl)NC1CCCCC1 returned TWEAK-Fn14 inh inactive, TROY NFkB inh inactive, MITF TRPM1 HTS 88, LGR2 antag inactive, LMP1 NFkB inh inactive and TRPM1 prom inh inactive.
`Brc1csc(C=Nc2ccc3c(c2)OCCOCCOCCOCCO3)c1` gave TWEAK-Fn14 inh inactive, TROY NFkB inh inactive, MITF TRPM1 HTS inactive, LGR2 antag inactive, LMP1 NFkB inh inactive and TRPM1 prom inh inactive.
`C[C@H]1CN([C@@H](C)CO)S(=O)(=O)c2ccc(/C=C/c3ccccc3)cc2O[C@@H]1CN(C)Cc1ccc(C(=O)O)cc1` gave LGR2 antag inactive.
C[C@H](CO)N1C[C@H](C)[C@@H](CN(C)C(=O)Nc2cccc3ccccc23)Oc2c(NC(=O)Nc3ccc(C(F)(F)F)cc3)cccc2C1=O was read as LGR2 antag inactive.

Source: PubChem
